Laboratory results from PubChem BioAssay (EPA / NIEHS).
Active and inactive are the calls of the source. Rule for the calls: active = hit-call score of the fitted dose curve at least 0.9, where 1 is the maximum; inactive = score below 0.9.

Assays:
[1] = read-out: flavin-containing dimethylaniline monooxygenases 3 (FMO3), FMO3 (gene 2328); assay: LTEA_HepaRG_FMO3: Life Technologies and Expression Analysis (LTEA) Assay for flavin-containing dimethylaniline monooxygenases 3 (FMO3) using HepaRG (AID 2283453); details: mRNA level, 48 h; actives raise or lower the signal
In short: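 Differentiated HepaRG cells in serum-free induction medium, exposed 48 h in duplicate to 8 half-log concentrations up to 100 uM in 0.5% DMSO. FMO3 mRNA by qRT-PCR, normalized to ACTB, GAPDH, POLR2A; bidirectional fit vs DMSO.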

[2] = read-out: Cytochrome P450 (CYP1A1), CYP1A1 (gene 1543); assay: LTEA_HepaRG_CYP1A1: Life Technologies and Expression Analysis (LTEA) Assay for Cytochrome P450 (CYP1A1) using HepaRG (AID 2283454); details: mRNA level, 48 h; actives raise or lower the signal
In short: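 Induction of CYP1A1 mRNA in a human hepatic cell line was measured 48 h after dosing, with 1 mM phenobarbital as induction positive control and 0.5% DMSO vehicle as baseline for bidirectional curve fitting.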

[3] = read-out: CFLAR gene, CFLAR (gene 8837); assay: LTEA_HepaRG_CFLAR: Life Technologies and Expression Analysis (LTEA) Assay for CFLAR gene using HepaRG (AID 2283455); details: mRNA level, 48 h; actives raise or lower the signal
In short: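 Differentiated HepaRG cells in serum-free induction medium were exposed 48 h in duplicate to eight half-log concentrations up to 100 uM in 0.5% DMSO; mRNA measured by TaqMan qRT-PCR, normalized to ACTB, GAPDH, POLR2A; bidirectional fitting versus DMSO.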

[4] = read-out: Forkhead box O1 (FOXO1), FOXO1 (gene 2308); assay: LTEA_HepaRG_FOXO1: Life Technologies and Expression Analysis (LTEA) Assay for Forkhead box O1 (FOXO1) using HepaRG (AID 2283456); details: mRNA level, 48 h; actives raise or lower the signal
In short: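 Differentiated HepaRG cells, in serum-free induction medium with 0.5% DMSO, exposed 48 h in duplicate to 8-point half-log series from 100 uM. FOXO1 mRNA measured by TaqMan qRT-PCR, normalized to ACTB, GAPDH, POLR2A; bidirectional fit versus DMSO.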

[5] = read-out: growth arrest and DNA damage 45 (GADD45A), GADD45A (gene 1647); assay: LTEA_HepaRG_GADD45A: Life Technologies and Expression Analysis (LTEA) Assay for growth arrest and DNA damage 45 (GADD45A) using HepaRG (AID 2283458); details: mRNA level, 48 h; actives raise or lower the signal
In short: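 Cells plated and cultured 48 h, switched to serum-free induction medium, then dosed for 48 h (100 uM top, half-log dilutions, 0.5% DMSO). RNA was isolated and transcript measured by Fluidigm qRT-PCR.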

[6] = read-out: Forkhead box O3 (FOXO3), FOXO3 (gene 2309); assay: LTEA_HepaRG_FOXO3: Life Technologies and Expression Analysis (LTEA) Assay for Forkhead box O3 (FOXO3) using HepaRG (AID 2283459); details: mRNA level, 48 h; actives raise or lower the signal
In short: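 Differentiated human HepaRG cells, 48 h post-plating, exposed in duplicate for 48 h in serum-free induction medium; 8-point half-log series from 100 uM in 0.5% DMSO. FOXO3 mRNA by TaqMan qRT-PCR, normalized to ACTB/GAPDH/POLR2A; bidirectional fit versus DMSO.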

[7] = read-out: ABC Transporter (ABCB1), ABCB1 (gene 5243); assay: LTEA_HepaRG_ABCB1: Life Technologies and Expression Analysis (LTEA) Assay for ABC Transporter (ABCB1) using HepaRG (AID 2283460); details: mRNA level, 48 h; actives raise or lower the signal
In short: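 HepaRG cells exposed in duplicate for 48 h in serum-free induction medium to eight half-log concentrations up to 100 uM in 0.5% DMSO. ABCB1 mRNA quantified by qRT-PCR, normalised to ACTB, GAPDH and POLR2A; fitted bidirectionally versus DMSO.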

[8] = read-out: growth arrest and DNA damage 45 (GADD45B), GADD45B (gene 4616); assay: LTEA_HepaRG_GADD45B: Life Technologies and Expression Analysis (LTEA) Assay for growth arrest and DNA damage 45 (GADD45B) using HepaRG (AID 2283461); details: mRNA level, 48 h; actives raise or lower the signal
In short: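 Values are bidirectional concentration-response fits against 0.5% DMSO controls. Underlying data: qRT-PCR mRNA levels in human HepaRG liver cells treated 48 h in serum-free induction medium, eight concentrations topping at 100 uM.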

[9] = read-out: ABC Transporter (ABCC3), ABCC3 (gene 8714); assay: LTEA_HepaRG_ABCC3: Life Technologies and Expression Analysis (LTEA) Assay for ABC Transporter (ABCC3) using HepaRG (AID 2283462); details: mRNA level, 48 h; actives raise or lower the signal
In short: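 Differentiated HepaRG liver cells receive test chemicals at eight concentrations (max 100 uM) for 48 h. Expression of ABCC3 is quantified by qRT-PCR against ACTB, GAPDH and POLR2A, and activity is fitted in both directions against the DMSO control.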

[10] = read-out: ABC Transporter (ABCB11), ABCB11 (gene 8647); assay: LTEA_HepaRG_ABCB11: Life Technologies and Expression Analysis (LTEA) Assay for ABC Transporter (ABCB11) using HepaRG (AID 2283463); details: mRNA level, 48 h; actives raise or lower the signal
In short: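 Differentiated human HepaRG cells in serum-free induction medium, dosed in duplicate for 48 h. Eight-point half-log series from 100 uM in 0.5% DMSO; ABCB11 mRNA by qRT-PCR, normalized to ACTB, GAPDH, POLR2A, fitted bidirectionally versus DMSO.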

[11] = read-out: ABC Transporter (ABCC2), ABCC2 (gene 1244); assay: LTEA_HepaRG_ABCC2: Life Technologies and Expression Analysis (LTEA) Assay for ABC Transporter (ABCC2) using HepaRG (AID 2283464); details: mRNA level, 48 h; actives raise or lower the signal
In short: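 Gene expression of ABCC2 was determined by qRT-PCR in HepaRG cells exposed 48 h to chemicals (highest 100 uM, half-log dilutions). Activity was fitted in both directions relative to 0.5% DMSO vehicle.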

[12] = read-out: Broad substrate specificity ATP-binding cassette transporter ABCG2 (Homo sapiens) (UniProt Q9UNQ0); assay: LTEA_HepaRG_ABCG2: Life Technologies and Expression Analysis (LTEA) Assay for ABC Transporter (ABCG2) using HepaRG (AID 2283465); details: mRNA level, 48 h; actives raise or lower the signal
In short: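 Differentiated HepaRG cells were exposed for 48 h in serum-free induction medium to 8 half-log concentrations, top 100 uM, in 0.5% DMSO. ABCG2 mRNA was measured by qRT-PCR, normalized to ACTB, GAPDH and POLR2A, with bidirectional fitting versus DMSO.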

[13] = read-out: ATP-citrate lyase (ACLY), ACLY (gene 47); assay: LTEA_HepaRG_ACLY: Life Technologies and Expression Analysis (LTEA) Assay for ATP-citrate lyase (ACLY) using HepaRG (AID 2283466); details: mRNA level, 48 h; actives raise or lower the signal
In short: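 Differentiated HepaRG cells exposed 48 h in serum-free induction medium to eight half-log concentrations up to 100 uM in 0.5% DMSO, duplicates. Transcript measured by Fluidigm TaqMan qRT-PCR, normalized to ACTB, GAPDH, POLR2A; bidirectional fit versus DMSO.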

[14] = read-out: Peroxisomal acyl-coenzyme A oxidase 1 (ACOX1) gene, ACOX1 (gene 51); assay: LTEA_HepaRG_ACOX1: Life Technologies and Expression Analysis (LTEA) Assay for Peroxisomal acyl-coenzyme A oxidase 1 (ACOX1) gene using HepaRG (AID 2283467); details: mRNA level, 48 h; actives raise or lower the signal
In short: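 HepaRG cells, plated 48 h then switched to serum-free induction medium, were exposed in duplicate for 48 h to 8-point half-log concentrations up to 100 uM in 0.5% DMSO. ACOX1 mRNA was measured by qRT-PCR, normalized to ACTB/GAPDH/POLR2A, and fitted bidirectionally versus DMSO.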

[15] = read-out: Alkaline Phosphatase, Placental (ALPP) gene, ALPP (gene 250); assay: LTEA_HepaRG_ALPP: Life Technologies and Expression Analysis (LTEA) Assay for Alkaline Phosphatase, Placental (ALPP) gene using HepaRG (AID 2283468); details: mRNA level, 48 h; actives raise or lower the signal
In short: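 Expression of ALPP was quantified by qRT-PCR against three housekeeping genes in human HepaRG cultures treated for 48 h with an eight-point concentration series up to 100 uM. Activity in either direction was fitted relative to 0.5% DMSO.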

[16] = read-out: Bcl-2 (BAD) gene, BAD (gene 572); assay: LTEA_HepaRG_BAD: Life Technologies and Expression Analysis (LTEA) Assay for Bcl-2 (BAD) gene using HepaRG (AID 2283469); details: mRNA level, 48 h; actives raise or lower the signal
In short: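 Differentiated HepaRG cells were exposed in duplicate in 0.5% DMSO for 48 h to eight-point half-log concentrations up to 100 uM. BAD mRNA was measured by Fluidigm TaqMan qRT-PCR, normalized to ACTB, GAPDH and POLR2A, and fitted bidirectionally against DMSO.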

[17] = read-out: Bcl-2 (BAX) gene, BAX (gene 581); assay: LTEA_HepaRG_BAX: Life Technologies and Expression Analysis (LTEA) Assay for Bcl-2 (BAX) gene using HepaRG (AID 2283470); details: mRNA level, 48 h; actives raise or lower the signal
In short: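 HepaRG (human liver), 48 h exposure, duplicate wells. 8-pt curve, half-log from 100 uM, 0.5% DMSO. BAX transcript by TaqMan qRT-PCR; ACTB/GAPDH/POLR2A normalization; gain or loss vs DMSO baseline.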

[18] = read-out: adenosine kinase (ADK) gene, ADK (gene 132); assay: LTEA_HepaRG_ADK: Life Technologies and Expression Analysis (LTEA) Assay for adenosine kinase (ADK) gene using HepaRG (AID 2283471); details: mRNA level, 48 h; actives raise or lower the signal
In short: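 Read-out is ADK transcript level measured by qRT-PCR and normalised to three housekeeping genes. Cells are human HepaRG, dosed for 48 h at up to 100 uM in 0.5% DMSO. Gain or loss of signal is fitted against DMSO controls.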

[19] = read-out: Alpha-fetoprotein (AFP) gene, AFP (gene 174); assay: LTEA_HepaRG_AFP: Life Technologies and Expression Analysis (LTEA) Assay for Alpha-fetoprotein (AFP) gene using HepaRG (AID 2283472); details: mRNA level, 48 h; actives raise or lower the signal
In short: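 HepaRG, single lot; 48 h post-plating -> serum-free induction medium; cpd 8-pt, 100 uM top, half-log, 0.5% DMSO, duplicate, 48 h. RNA -> qRT-PCR AFP, norm ACTB/GAPDH/POLR2A. Bidirectional fit vs DMSO.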

[20] = CEETOX_H295R_TESTO: CeeTox H295R High-throughput Steroidogenesis Assay for Testosterone (TESTO) (AID 2283457); details: actives raise or lower the signal
In short: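 Testosterone synthesis is assessed in human adrenocortical H295R cells after 48 h of chemical exposure, using HPLC-MS/MS of extracted medium. Activity is fitted in both directions against DMSO control.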

Measured: AC50

Broad substrate specificity ATP-binding cassette transporter ABCG2 (Homo sapiens), sequence (Q9UNQ0 whole entry, looked up): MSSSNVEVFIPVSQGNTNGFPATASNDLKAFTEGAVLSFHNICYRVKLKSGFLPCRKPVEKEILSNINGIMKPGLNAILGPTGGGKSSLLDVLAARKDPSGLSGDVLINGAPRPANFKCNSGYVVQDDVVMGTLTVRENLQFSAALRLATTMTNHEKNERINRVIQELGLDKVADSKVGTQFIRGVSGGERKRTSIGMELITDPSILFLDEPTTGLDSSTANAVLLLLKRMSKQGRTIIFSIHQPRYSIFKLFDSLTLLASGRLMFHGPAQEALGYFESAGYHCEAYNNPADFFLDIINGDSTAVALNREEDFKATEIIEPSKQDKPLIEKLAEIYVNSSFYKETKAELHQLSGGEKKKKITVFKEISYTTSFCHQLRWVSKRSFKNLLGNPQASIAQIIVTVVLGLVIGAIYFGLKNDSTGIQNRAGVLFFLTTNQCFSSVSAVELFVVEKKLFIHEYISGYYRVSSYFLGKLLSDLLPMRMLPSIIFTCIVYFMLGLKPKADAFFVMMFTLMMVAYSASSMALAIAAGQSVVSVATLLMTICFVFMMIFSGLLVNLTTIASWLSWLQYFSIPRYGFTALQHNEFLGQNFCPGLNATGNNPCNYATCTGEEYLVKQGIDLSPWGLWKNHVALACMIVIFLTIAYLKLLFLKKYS

COc1c(Cl)ccc(Cl)c1C(=O)O
not listed: [20]
inactive: all other assays above

CCCN(CCC)C(=O)SCC
inactive: all assays above

CCOC(=O)C(C)Oc1ccc(Oc2nc3ccc(Cl)cc3o2)cc1 (stereo unspecified)
active: [2] 56.7 µM | [10] 9.92 µM
not listed: [20]
inactive: all other assays above

C#CCOC(=O)[C@@H](C)Oc1ccc(Oc2ncc(Cl)cc2F)cc1
active: [2] 33 µM | [5] 12.4 µM | [10] 5.03 µM
not listed: [20]
inactive: all other assays above

c1ccc2[nH]c(-c3cscn3)nc2c1
active: [2] 18.9 µM | [12] 9.92 µM
inactive: all other assays above

COCCO
not listed: [20]
inactive: all other assays above
